The nature of test [1]: NCI Yeast Anticancer Drug Screen. Data for the rad50 strain (AID 155).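 Note: 0% = growth of vehicle-only cultures of the same strain.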 The settings on record: S. cerevisiae rad50 strain growth inhibition, active compounds read high. In short, it runs like this:
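DNA repair mutant yeast, compound exposure, growth read-out; inhibition is taken relative to vehicle.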

Test [2] is described as follows: NCI Yeast Anticancer Drug Screen. Data for the mec2-1 strain (AID 157). The settings on record: S. cerevisiae mec2-1 strain, active compounds read high. Put shortly: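 Using mec2-1 yeast: add compound, measure growth, express inhibition versus vehicle-treated cultures.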
The nature of test [3]: NCI Yeast Anticancer Drug Screen. Data for the sgs1 mgt1 strain (AID 161).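 Note: 0% = growth of cultures given vehicle only.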 The settings on record: S. cerevisiae sgs1 mgt1 strain, active compounds read high. Put shortly: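 Growth of a repair-deficient yeast mutant was monitored after compound treatment and expressed as inhibition relative to vehicle-treated cultures.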
Test [4] in a line: NCI Yeast Anticancer Drug Screen. Data for the cln2 rad14 strain (AID 165).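 Note: 0% = growth equal to vehicle treated cultures.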 The settings on record: S. cerevisiae cln2 rad14 strain, active compounds read high. Put shortly: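 Yeast strain cln2 rad14, bearing defects in cell cycle control and DNA repair, serves as the test system; values reflect growth inhibition compared with vehicle.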
Test [5] in a line: NCI Yeast Anticancer Drug Screen. Data for the bub3 strain (AID 167). The settings on record: S. cerevisiae bub3 mutant strain, active compounds read high. In short, it runs like this:
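In this screen, a yeast mutant lacking normal mitotic checkpoint function is challenged with compound. Relative growth versus vehicle gives the inhibition value.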

Test [6] can be described thus: NCI Yeast Anticancer Drug Screen. Data for the mlh1 rad18 strain (AID 175). The settings on record: S. cerevisiae mlh1 rad18 strain growth inhibition, active compounds read high. Put shortly: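 Steps: expose repair-defective yeast to compound; measure growth; express inhibition against vehicle-treated controls.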
Setting [7] is: at 5.0 µM (retest, dose inferred, filed as 0.5).
[8] abbreviates: at 50.0 µM (retest, dose inferred, filed as 5.0).

Compounds without any hit were thinned out: in the full panel of roughly 79,000, 15% have a hit. Unmarked numbers belong to inactive results. Calls of active or inactive are those of the source. Cut-off read from the data, not from the text of the source: active = growth inhibition above about 70%; inactive = the rest.

For `O=C(O)/C(=C\c1cc(I)c(O)c(I)c1)c1ccc(I)cc1`, the growth inhibition in test [1] (setting [7]) is 3%; in test [1] (setting [8]), 39%; in test [1] (at 50.0 µM) it was 88.3% (active); in test [2] (setting [7]), 42%; in test [2] (setting [8]), 70% (active); in test [2] (at 50.0 µM), 80.6% (active). The growth inhibition in test [3] (setting [7]) is 34%; in test [3] (setting [8]), 75% (active); in test [3] (at 50.0 µM) it was 91.8% (active); in test [4] (setting [7]) it was 19%; in test [4] (setting [8]), 70% (active); in test [4] (at 50.0 µM) it was 82.7% (active). For the same molecule, the growth inhibition in test [5] (setting [7]) is 3%; in test [5] (setting [8]), 59%; in test [5] (at 50.0 µM), 48%; in test [6] (setting [7]), 37%; in test [6] (setting [8]), 76% (active); in test [6] (at 50.0 µM), 80.8% (active).
In the case of `CC#CCCCCOC(=O)c1cc([N+](=O)[O-])cc([N+](=O)[O-])c1`, the growth inhibition in test [1] (setting [7]) was 97% (active); in test [1] (setting [8]) it was 99% (active); in test [1] (at 50.0 µM) it was 99.5% (active); in test [2] (setting [7]), 99% (active); in test [2] (setting [8]), 100% (active); in test [2] (at 50.0 µM) it was 99.6% (active). The growth inhibition was 98% (active) in test [3] (setting [7]); 99% (active) in test [3] (setting [8]); 99.6% (active) in test [3] (at 50.0 µM); 90% (active) in test [4] (setting [7]); 99% (active) in test [4] (setting [8]); 99.4% (active) in test [4] (at 50.0 µM). Further, the growth inhibition in test [5] (setting [7]) was 98% (active); in test [5] (setting [8]), 99% (active); in test [5] (at 50.0 µM), 99.7% (active); in test [6] (setting [7]), 98% (active); in test [6] (setting [8]), 99% (active); in test [6] (at 50.0 µM) it was 99.4% (active).
Consider `C=CC(=O)N1C/C(=C\c2ccc([N+](=O)[O-])cc2)C(=O)/C(=C/c2ccc([N+](=O)[O-])cc2)C1`, for which the growth inhibition in test [1] (setting [7]) was 46%; in test [1] (setting [8]), 96% (active); in test [1] (at 50.0 µM), 28.7%; in test [2] (setting [7]), 33%; in test [2] (setting [8]), 97% (active); in test [2] (at 50.0 µM) it was 51.5%. For the same molecule, the growth inhibition in test [3] (setting [7]) was 39%; in test [3] (setting [8]) it was 97% (active); in test [3] (at 50.0 µM), 87.3% (active); in test [4] (setting [7]), 26%; in test [4] (setting [8]), 96% (active); in test [4] (at 50.0 µM), 88% (active). Besides, the growth inhibition in test [5] (setting [7]) was 25%; in test [5] (setting [8]), 96% (active); in test [5] (at 50.0 µM), 83.9% (active); in test [6] (setting [7]), 58%; in test [6] (setting [8]), 96% (active); in test [6] (at 50.0 µM), 81.5% (active).
For the molecule `CNc1ccc([N+](=O)[O-])cc1`, the growth inhibition in test [1] (setting [7]) was -4%; in test [1] (setting [8]), 13%; in test [1] (at 50.0 µM), 43%; in test [2] (setting [7]), 1%; in test [2] (setting [8]), 9%; in test [2] (at 50.0 µM), 12.8%. Also, the growth inhibition in test [3] (setting [7]) is -1%; in test [3] (setting [8]), 11%; in test [3] (at 50.0 µM), -5.2%; in test [4] (setting [7]), 2%; in test [4] (setting [8]), 1%; in test [4] (at 50.0 µM) it was 22.9%. The growth inhibition in test [5] (setting [7]) is -1%; in test [5] (setting [8]), 14%; in test [5] (at 50.0 µM) it was 31.1%; in test [6] (setting [7]), 0%; in test [6] (setting [8]), 19%; in test [6] (at 50.0 µM), 10.3%.
In the case of `Cc1ccc(OS(=O)(=O)c2ccc(Br)cc2)cc1`, the growth inhibition was 2% in test [1] (setting [7]); 5% in test [1] (setting [8]); -6% in test [1] (at 50.0 µM); -16% in test [2] (setting [7]); 10% in test [2] (setting [8]); 0.05% in test [2] (at 50.0 µM). Also, the growth inhibition is 8% in test [3] (setting [7]); 19% in test [3] (setting [8]); -3.65% in test [3] (at 50.0 µM); 9% in test [4] (setting [7]); 6% in test [4] (setting [8]); -1% in test [4] (at 50.0 µM). In addition, the growth inhibition was 16% in test [5] (setting [7]); 41% in test [5] (setting [8]); -7% in test [5] (at 50.0 µM); 3% in test [6] (setting [7]); 31% in test [6] (setting [8]); 12.7% in test [6] (at 50.0 µM).
As for `CC1=CC2OC3CC4OC(=O)/C=C/C=C/C(C(C)O)OCC(=O)C(C)CC(=O)OCC2(CC1)C4(C)C31CO1` (centres undefined), the growth inhibition in test [1] (setting [7]) was 28%; in test [1] (setting [8]) it was 98% (active); in test [1] (at 50.0 µM) it was 90.8% (active); in test [2] (setting [7]) it was 26%; in test [2] (setting [8]), 99% (active); in test [2] (at 50.0 µM), 94% (active). Also, the growth inhibition in test [3] (setting [7]) is 31%; in test [3] (setting [8]) it was 98% (active); in test [3] (at 50.0 µM) it was 91.8% (active); in test [4] (setting [7]), 72% (active); in test [4] (setting [8]) it was 99% (active); in test [4] (at 50.0 µM) it was 91.3% (active). Moreover, the growth inhibition in test [5] (setting [7]) was 60%; in test [5] (setting [8]) it was 99% (active); in test [5] (at 50.0 µM) it was 91.8% (active); in test [6] (setting [7]) it was 65%; in test [6] (setting [8]) it was 99% (active); in test [6] (at 50.0 µM) it was 91.3% (active).
Regarding `CCC[CH2][Sn]([CH2]CCC)([O]C(=O)c1cc(OC)c(OC)cc1OC)[O][Sn]([CH2]CCC)([CH2]CCC)[O]C(=O)c1cc(OC)c(OC)cc1OC`, the growth inhibition in test [1] (setting [7]) is 94% (active); in test [1] (setting [8]) it was 97% (active); in test [1] (at 50.0 µM) it was 88.5% (active); in test [2] (setting [7]) it was 96% (active); in test [2] (setting [8]) it was 98% (active); in test [2] (at 50.0 µM), 91% (active). In addition, the growth inhibition is 96% (active) in test [3] (setting [7]); 99% (active) in test [3] (setting [8]); 91.5% (active) in test [3] (at 50.0 µM); 92% (active) in test [4] (setting [7]); 98% (active) in test [4] (setting [8]); 90.2% (active) in test [4] (at 50.0 µM). The growth inhibition was 97% (active) in test [5] (setting [7]); 98% (active) in test [5] (setting [8]); 90.5% (active) in test [5] (at 50.0 µM); 96% (active) in test [6] (setting [7]); 97% (active) in test [6] (setting [8]); 89% (active) in test [6] (at 50.0 µM).
On to `CN(C)CCCNCC(=O)Nc1ccc(S(=O)(=O)c2ccc(NC(=O)CNCCCN(C)C)cc2)cc1`, for which the growth inhibition is 2% in test [1] (setting [7]); 92% (active) in test [1] (setting [8]); 95.2% (active) in test [1] (at 50.0 µM); -2% in test [2] (setting [7]); 97% (active) in test [2] (setting [8]); 58.7% in test [2] (at 50.0 µM). Further, the growth inhibition in test [3] (setting [7]) was -11%; in test [3] (setting [8]), 95% (active); in test [3] (at 50.0 µM) it was 97.2% (active); in test [4] (setting [7]), 7%; in test [4] (setting [8]), 66%; in test [4] (at 50.0 µM) it was 78.1% (active). Moreover, the growth inhibition in test [5] (setting [7]) is 2%; in test [5] (setting [8]) it was 89% (active); in test [5] (at 50.0 µM), 30.2%; in test [6] (setting [7]) it was 3%; in test [6] (setting [8]) it was 96% (active); in test [6] (at 50.0 µM), 90.2% (active).

The values are drawn from PubChem BioAssay (NCI).
